Laboratory results: PubChem BioAssay (EPA / NIEHS)
Inconclusive results are not listed. Calls of active or inactive are those of the source. How the source made its calls: active means hit-call score of the fitted dose curve at least 0.9, where 1 is the maximum; inconclusive means response in the unintended direction; inactive means score below 0.9.

Each compound was assayed against human Phosphodiesterase 5 (PDE5), PDE5A (gene 8654) (UniProt O76074) (assay: NVS_ENZ_hPDE5: NovaScreen (NVS) Enzymatic Assay for human Phosphodiesterase 5 (PDE5) (AID 2283194)).
Protocol: NVS_ENZ_hPDE5 is a biochemical, single-readout assay that uses extracted gene-proteins in a cell-free assay. Measurements were taken 1 hour after chemical dosing in a 384-well plate.NVS_ENZ_hPDE5 is one of one assay component(s) measured or calculated from the NVS_ENZ_hPDE5 assay. It is designed to make measurements of enzyme activity, a form of enzyme reporter, as detected with fluorescence intensity signals by Fluorescence and electrophoretic mobility shift technology.Data from the assay component NVS_ENZ_hPDE5 was analyzed into 1 assay endpoint. This assay endpoint, NVS_ENZ_hPDE5, was analyzed in the positive analysis fitting direction relative to DMSO as the negative control and baseline of activity. Using a type of enzyme reporter, loss-of-signal activity can be used to understand changes in the enzymatic activity as they relate to the gene PDE5A. Furthermore, this assay endpoint can be referred to as a primary readout, because this assay has produced multiple assay endpoints where this one serves a enzymatic activity function. To generalize the intended target to other relatable targets, this assay endpoint is annotated to the esterase intended target family, where the subfamily is phosphodiesterase.
Binding assays used specific radioligands (tritiated, iodinated) with non-radioactive competitive displacement ligands in agonist or antagonist protocols (as indicated) and various reference compounds and inhibitors to titrate specific binding to receptors and transporters. Most enzyme assays (CYPs, kinases, phosphatases, proteases, HDACs) used recombinant protein and specific substrates (fluorescence mostly, some colorimetric and radioactive) and inhibitors, followed by a biochemical separation of substrate and product. All assays for the biochemical HTS were initially run in duplicate at a single concentration (10 uM for CYP450 assays and 25 uM for all others). […] Each assay was run with positive and negative controls, and concurrent controls on every plate. The follow-up (secondary) screen tested active chemical-pairs in concentration series, as well as a few additional assays not tested in the primary screen, some selected negative inactives, and several cases re-run in the concentration series for confirmatory purposes.

AC50, active:
Cn1c(=O)cc(Oc2ccc(F)cc2F)c2cnc(NCC(C)(C)O)nc21 12.4 µM, COc1ccc(-n2nc(C(F)F)cc2-c2ccc(S(C)=O)cc2)cc1 (stereo unspecified) 12.9 µM, CC/C(=C\C(=N/O)C(N)=O)C(C)[N+](=O)[O-] (stereo unspecified) 40.1 µM, O=C(O)c1cccc(N(Cc2cccnc2)c2ccc(OC(F)F)c(OC(F)F)c2)c1 3.28 µM, COc1ccc2sc(C(=O)Nc3nnn[nH]3)c(OC(C)C)c2c1 0.476 µM

outcome, inactive:
Nc1nc2ncc(CNc3ccc(C(=O)N[C@@H](CCC(=O)O)C(=O)O)cc3)nc2c(=O)[nH]1, CN(C)c1ccc(N=NS(=O)(=O)O)cc1, CC(=O)c1ccc2c(c1)[C@H](NC(=O)c1ccc(F)cc1)[C@@H](O)C(C)(C)O2, O=C(O)c1cccc(Oc2ccccc2)c1, CC[C@H](C)C(=O)O[C@H]1C[C@@H](C)C=C2C=C[C@H](C)[C@H](CC[C@@H]3C[C@@H](O)CC(=O)O3)[C@H]21, CC(C)=CCCC(C)CCO (stereo unspecified), CCCCCCc1ccc(O)cc1O, O=C(O)c1cc(N=Nc2ccc(S(=O)(=O)Nc3ccccn3)cc2)ccc1O, Cn1c(=O)c2c(ncn2C)n(C)c1=O, Cc1ccc(N)cc1O, C=CCCCCCCCCC(=O)O
